Pf growth 96h – P. falciparum growth inhibition at 96 hour, primary screen for plastid delayed-death inhibitors | P. falciparum luciferase reporter growth, 96 h | Potency, µM (series often up to 28.7 µM), for the others: at the highest dose activity change, negative = inhibition, hits mostly inhibitors | actives 6.9% (n = 320,000); further: potency means the concentration at half of the fitted maximal effect; on the % scale 0 is the no-effect control and ±100 the full control effect
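Compounds incubated with erythrocytes infected by luciferase-expressing P. falciparum (2% hematocrit, 0.05% parasitemia final) for 96 hours, 37 C in 5% CO2. Growth inhibition scored as decreased luciferase luminescence.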
Pf growth 48h – inhibits P. falciparum growth in the first generation, 48 h. actives 5.9% (n = 310,000). P. falciparum luciferase growth in erythrocytes, 48 h. Potency, µM (doses to about 28.7 µM), without a hit: top-dose activity change, negative = inhibition, most hits filed as inhibitors; further: potency means the concentration at half of the fitted maximal effect; on the % scale 0 is the no-effect control and ±100 the full control effect
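Read-out is firefly luciferase luminescence from an integrated reporter in P. falciparum, so falling signal marks reduced parasite growth. Infected erythrocytes were at 2% hematocrit and 0.1% parasitemia (final) in Albumax-supplemented RPMI 1640.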
Cycloheximide cs – counter-screen hit for Shiga toxin inhibitors, cycloheximide. cell reporter, cycloheximide protein synthesis inhibition counterscreen. max response, %. actives 12% (n = 300,000). AID 2314; in the data active means max response mostly above about 13%, no sharp cut-off; inactive means mostly below about 14%; further: read at 38.3 µM for the half of the compounds with a filed dose; 0% is about no effect
Shiga toxin inh – Shiga toxin inhibition. Vero cells, Shiga toxin protein synthesis inhibition reporter. actives 9.2% (n = 290,000). inhibition, % at 38.7 µM. AID 2315; in the data active means inhibition mostly above about 28%, no sharp cut-off; inactive means mostly below about 43%; further: 0% is about no effect
Starred values were filed as active, the others as inactive; u = inconclusive; x = no result given; [ ] = another dose, or the depositor's remark. The list is not random: actives were taken first. Their share in the collection is about 21%. Unless noted, the call rests on the fitted dose curve; in most records, active means well fitted inhibition curve with a large enough effect; inconclusive means small, poorly fitted or top-dose-only effect, or another doubt; inactive means no such curve, though single readings can be large or run the other way.

SMILES | Pf growth 96h | Pf growth 48h | Cycloheximide cs | Shiga toxin inh
CC(=O)Nc1ccc(NC(=O)C(C)OC(=O)CCCOc2ccc(Cl)cc2C)cc1 (stereo unspecified) | 13% | 3% | x | x
CN(C)C(=O)CN1CCN(Cc2cn(C)nc2-c2ccc3c(c2)OCCO3)CC1 | 10µM* | 10% | -2 | -10
CCCN1CCN(C(=O)CCc2nnc3ccc(N4CCN(c5cccc(OC)c5)CC4)nn23)CC1 | 30% | 10µM* | 0 | -4
Cn1nc(C(=O)Nc2cccc(Cl)c2)cc1C(=O)Nc1cccc(Cl)c1 | -2% | u | -3 | 12
CNC(=O)c1sc(N2N=C3/C(=C/c4ccccc4)CCCC3C2c2ccccc2)nc1C (stereo unspecified) | 3.3µM* | u | -4 | -2
O=C(CN1CCN(CC(=O)Nc2ccccn2)CC1)Nc1ccccn1 | u | 1% | -3 | -10
Cc1ccc(-c2nc3ccccn3c2NCc2ccc3c(c2)OCO3)cc1 | 79% | 95% | 45* | 54*
COc1ccc(C)cc1NC(=S)N1CCN(c2ccccn2)CC1 | 1µM* | 25% | 35* | 62*
Cc1cc(C)c(C(=O)CSc2nc3ccccc3c(=O)[nH]2)cc1C | u | u | -1 | -2
CC(=O)Nc1ccccc1C(=O)C(=O)Nc1ccccc1 | 7.4µM* | 64% | 11 | 41
C=CCSc1nc2ccccc2c(=O)n1Cc1ccccc1 | 84% | 12µM* | 9 | 1
CC1CCCCN1C(=O)COC(=O)c1cccc(NS(=O)(=O)c2ccccc2)c1 (stereo unspecified) | 8% | 12% | x | x
COCCNC(=S)N1CCc2cc(OC)c(OC)cc2C1COc1cc(C)cc(C)c1 (stereo unspecified) | u | 12µM* | -1 | -11
O=C(CN1C(=O)NC2(CCCC2)C1=O)OCc1cccc(Br)c1 | 15% | -9% | x | x
CCCNc1oc(-c2cccc3ccccc23)nc1C#N | -3% | 44% | 22* | 69*
Cc1cc(Br)ccc1OCCCCN1CCC(C)CC1 | -21% | 15µM* | -5 | -12
Cc1cc(-c2nn(-c3ccccc3F)cc2CN(C)CC(O)CO)c(C)s1 (stereo unspecified) | u | u | 1 | -9
CCCCC(=O)Nc1nc(-c2ccc(S(=O)(=O)N3CCOCC3)cc2)cs1 | u | u | -3 | 2
CCOc1ccc(S(=O)(=O)N2CCCCCC2)cc1 | u | x | 9 | -14
CCOc1ccc(/C=N/Nc2nc(C)cs2)c(O)c1 | -28% | u | 49* | 58*
COc1ccc(C2CC(c3cccs3)=NN2C(=O)c2ccc(Br)o2)cc1 (stereo unspecified) | u | 1.7µM* | 18 | 20
Cn1ccnc1SCC(=O)Nc1cc(C(F)(F)F)ccc1N1CCOCC1 | x | -5% | -1 | -9
O=C(NOC(=O)c1cc(Br)ccc1Cl)c1cccs1 | 37% | 20% | -2 | -5
CC(/C=N/NC(=O)c1sc(N)nc1C)=C\c1ccccc1 | u | 163% | 44* | 56*
COc1ccc2cc(C(=O)N3CCN(c4ccc(F)cc4)CC3)[nH]c2c1 | -5% | -15% | 1 | 12
SMILES | Pf growth 96h | Pf growth 48h | Cycloheximide cs | Shiga toxin inh
COc1cc(C(=O)OC(C)CN2C(C)CCCC2C)cc(OC)c1OC (stereo unspecified) | 200% | -5% | 0 | -10
Cc1nc(N)sc1C(=O)N/N=C/c1c[nH]c2ccccc12 | -3% | x | 21* | 38
c1ccn2c(SCc3cn4ccsc4n3)nnc2c1 | x | 199% | 40* | 54*
N#C/C(=C(/O)COc1ccc(Cl)cc1)c1nc2ccccc2s1 | 9% | 3% | -1 | -4
Cc1cc(NC(=O)CCSc2ccccc2)ccc1Br | 0% | 66% | 87* | 21
Cc1cccc([N+](=O)[O-])c1NC(=O)CN(Cc1ccccc1)Cc1ccccc1 | 8.3µM* | u | -2 | 2
COc1ccc(NC(=S)N2CCN(c3ccccn3)CC2)cc1OC | 7.4µM* | -14% | 4 | -1
Cc1ccc(OCc2cc(C(=O)N3CC4C[C@@H]5CC3C[C@H](C4)C5)no2)cc1C | 32% | -16% | 35* | 135*
O=C(CSc1ccc2nnc(-c3ccccn3)n2n1)Nc1ccccc1F | -31% | 9.3µM* | 8 | 8
CC(=O)NCCC(=O)Nc1cc(S(=O)(=O)N2CCOCC2)ccc1N1CCCC1 | 0% | 12µM* | x | x
COc1cccc(NC(=O)c2nc3ncccn3n2)c1 | u | 118% | 48* | 65*
CC(C)(C)C(=O)Nc1cc2c3c(c1)CCN3C(=O)CC2 | 30% | 0% | -2 | 10
COc1cccc(-c2nnc3sc(C4CCCCC4)nn23)c1 | 3% | x | 16 | 36
Cn1nc(C(=O)N2CCCc3ccccc32)c2ccccc2c1=O | 26% | -3% | 1 | -6
CCOc1ccc(S(=O)(=O)N(C)CCO)cc1-c1nc2c(C(C)(C)C)nn(C)c2c(=O)[nH]1 | -8% | 12µM* | -7 | -4
Cc1c(C(=O)N2CCC(C)CC2)sc2ncnc(N3CCN(c4ccccc4)CC3)c12 | 38% | 0% | 11 | 15
CCOC(=O)c1cc(C(=O)NN)c(C)nc1C | 9% | 12% | -2 | -8
C=CCOc1c(CNc2ccc(C(=O)O)cc2)cccc1OC | 4.7µM* | 13% | -2 | -1
C=C[C@@H]1C[C@@]1(C)[C@@H](NP(=O)(c1ccccc1)c1ccccc1)c1ccccc1 | u | u | -5 | -22
O=C(NCc1cccnc1)c1ccc(-c2cc(Cl)ccc2Cl)o1 | 12µM* | u | 1 | -14
COc1ccc(-n2c(SCC(=O)Nc3ccc(NC(C)=O)cc3)nc3ccccc3c2=O)cc1 | -9% | 11%[0.00184 µM] | 8 | 32
Cc1ccc(NCC(=O)N/N=C/c2cccc(Oc3ccccc3)c2)cc1 | u | -11% | 13 | 17
CC(OC(=O)CCC(=O)c1ccc(Cl)s1)C(=O)NC1(C#N)CCCCC1 (stereo unspecified) | 44% | 32% | x | x
CCCn1c(SCC(=O)NC2CCCCC2)nnc1-c1ccco1 | -6% | -12% | -6 | -4
COc1ccccc1N1CCN(CCC(=O)Nc2cccc(Cl)c2)CC1 | u | x | -3 | -6
SMILES | Pf growth 96h | Pf growth 48h | Cycloheximide cs | Shiga toxin inh
CC(C)c1ccc(CNn2cnnc2)cc1 | u | 18% | -2 | -4
Cc1cccc2cccnc12 | -10% | 20% | x | x
Cc1cccc(N2CCN(C3=NC(=O)C(=C4CCCCC4)S3)CC2)c1 | 34% | 10µM* | 2 | 40
Cc1ccc2nc(-c3ccc(NC(=O)c4ccco4)cc3)[nH]c2c1 | x | u | 39* | 75*
Cn1cc(CN2CCC(C(O)c3cccs3)CC2)c(-c2cccc(Cl)c2)n1 (stereo unspecified) | u | 9.3µM* | -1 | 7
COc1ccc(S(=O)(=O)N2CCOCC2)cc1NC(=O)COc1cccnc1[N+](=O)[O-] | 0% | 171% | 37 | 6
COc1ccc(Cn2c(SCc3cc(C)ccc3C)nc3cc(OC)c(OC)cc3c2=N)cc1 | u | 1.7µM* | -2 | -6
O=C(N[C@@H](Cc1ccccc1)C(=O)NC1CCCCC1)c1ccco1 | -30% | x | 14 | 23*
Cc1ccc(OC(C)C(=O)Nc2ccncc2)cc1C (stereo unspecified) | u | u | -1 | x
